Source: PubChem (several laboratories)
SKKanGAS inh: blocks kanamycin growth of S. pyogenes SKKanGAS strain; BacTiter-Glo, 6 h; inhibition, % at 7.5 µM; hit rate 1.3% among 300,000; AID 1662;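 active = mean replicate score, as percent of positive control median, at least 50; inconclusive = mean below 50 but one replicate at or above 50; inactive = mean and every replicate below 50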;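 also: strain carries kanamycin resistance gene driven by streptokinase promoter and grows in 40 µg/ml kanamycin; loss of luminescence reflects streptokinase promoter inhibition or plain growth inhibition; 0% = median of DMSO wells and 100% = positive control at its reference dose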
Platelet DG rel: platelet dense granule release activity; human platelet-rich plasma, SFLLRN dense granule ATP release, luminescence; AID 1663; inhibition, %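 (compounds screened at 7.5 µM in platelet-rich plasma)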; hit rate 0.22% among 300,000;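 active = mean replicate score, as percent of positive control, at or above 50; inconclusive = mean below 50 but at least one replicate at or above 50; inactive = mean and every replicate below 50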
PolyA inhibitor: yeast polyadenylation inhibition; hit rate 0.02% among 300,000; activity score, % at 12 µM; S. cerevisiae SKY197-pL101 polyadenylation reporter, beta-gal luminescence; efflux-impaired pdr1/pdr3 knockout yeast; score 100 = 6 SD above DMSO; AID 1875;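 active = lowest replicate activity score at least 50, where 100 means six control SD above control mean; inconclusive = lowest score under 50 but half or more replicates reach 50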;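 also: yeast exposed to compound for 9 h at 30 °C; higher score means more reporter readthrough which indicates perturbed polyadenylation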
Calb FLC: affects C. albicans growth with fluconazole; hit rate 0.57% among 300,000; C. albicans CaCi-2 (fluconazole-resistant clinical isolate) + fluconazole, Alamar Blue growth, 48 h; growth inhibition, % (test concentration not listed); AID 1979;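 active = growth inhibition above about 58% in most replicates, limit read from the data, passing the limit was not always enough; inconclusive = exactly half the replicates above a set limit; inactive = most replicates below a set limit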;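 also: all wells also contain fluconazole at 8 µg/ml as a sub-toxic cotreatment; 0% = median of DMSO wells and 100% = median of geldanamycin control wells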
CR mimetic SO: lowers age-related superoxide in aged yeast cells; S. cerevisiae aged cells, superoxide DHE fluorescence; stronger effect = lower value; superoxide response (% of plate mean), % at 10 µM; hit rate 0.18% among 330,000; AID 2690;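 active = superoxide response under a set limit, about three screen SD below normal, cut at about 65% in these data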;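 also: yeast aged for seven days with compound at 30 °C before DHE staining; 100% = average MFI of all compound-treated wells on the plate with controls excluded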
Numbers without * were called inactive; u = inconclusive; x = no result given. Rows were chosen to be rich in hits. Some 2% of all compounds tested hit in one or more screens of this group.

SMILES	SKKanGAS inh	Platelet DG rel	PolyA inhibitor	Calb FLC	CR mimetic SO
O=C(Nc1ccc(C(F)(F)F)cc1)N1CCN(c2ccnc3cc(Cl)ccc23)CC1	52.5*	-0.5	-6.0	23.6	104.8
O=[N+]([O-])c1ccc(O)c(P(=O)(c2ccccc2)c2ccccc2)c1	-0.9	-5.3	-5.1	99.8*	90.8
Cc1cccc(/C=C2/S/C(=N/N=C3\CC4CCC3(C)C4(C)C)NC2=O)c1 (stereo unspecified)	125.1*	x	1.2	-7.0	101.8
O=C(Nc1ccc(Oc2cccc3ccccc23)cc1)c1ccco1	79.3*	7.8	3.3	-10.6	107.0
O=[N+]([O-])c1cc(/C=N/Nc2nc3ccccc3[nH]2)c(O)cc1O	97.0*	5.8	1.1	87.8*	110.5
CCS(=O)(=O)N1Cc2ccccc2CC1C(=O)Nc1nnc(SCc2ccc(F)cc2)s1 (stereo unspecified)	54.0*	6.9	-10.3	-2.2	93.7
CCN1CCN(c2ncnc3sc(C)c(-c4ccccc4)c23)CC1	-0.2	-1.0	21.1	-3.5	101.6
Cc1ccc(NCc2ccccc2F)cc1	-1.2	-12.3	18.2	-23.0	94.5
Brc1ccc2[nH]c3c(N4CCc5ccccc5C4)ncnc3c2c1	85.9*	7.0	-27.1	-4.6	99.0
CC(=O)Nc1ccc(S(=O)(=O)NC2(C(F)(F)F)C(=O)Nc3c2c(=O)[nH]c(=O)n3Cc2cccnc2)cc1 (stereo unspecified)	4.9	-2.7	2.6	-3.6	99.3
N=C1S/C(=C\c2cn[nH]c2-c2ccc(F)cc2)C(=O)N1c1ccccc1F	60.1*	0.4	-9.6	24.2	90.3
S=C(Nc1ccc(Cc2ccncc2)cc1)Nc1cccc(Cl)c1	1.6	8.6	-20.7	1.6	125.0
Cc1cc(=O)[nH]c2c1cnn2Cc1ccccc1	-3.3	1.1	24.6	-4.2	102.7
O=C(Nc1ccc(-c2csc(Nc3cccc(C(F)(F)F)c3)n2)cc1)c1ccccc1	84.5*	-5.2	7.8	-10.0	90.0
CCOc1ccc2[nH]c3c(N4CCc5ccccc5C4)ncnc3c2c1	51.3*	-4.7	-8.3	-0.6	88.7
CCNC(=O)C(=O)NCc1ccncc1	-0.2	0.8	3.0	-3.4	114.7
CCN(CC)c1nc(Nc2ccc([N+](=O)[O-])cc2)nc(N(CC)CC)n1	64.9*	-1.4	30.6	2.4	97.4
CCCCN(Cc1cccs1)S(=O)(=O)c1ccc(-c2ccc(=O)[nH]n2)s1	-0.8	4.4	20.4	-1.6	96.6
CCN(CC)c1nc(-c2ccccc2)nc2ccccc12	-2.7	-1.1	-1.6	-20.8	101.3
CC(C)c1ccc(OCC(=O)Nc2ccc3oc(=O)ccc3c2)cc1	-1.7	-1.2	9.5	13.7	99.7
COc1ccc2nc(NC(=O)c3cc(C)oc3C)sc2c1	9.9	47.4	-3.8	-30.3	99.5
NS(=O)(=O)c1ccc(N=Nc2c(O)ccc3ccccc23)cc1	-1.1	17.1	9.0	33.4	83.1
CN(C)Cc1ccccc1C(O)(c1ccccc1)c1ccccc1	5.0	5.8	21.2	-5.8	105.3
Cc1ccc(C(=O)NNC(=O)c2ccco2)cc1	2.8	1.4	7.2	11.9	111.0
Cc1cc(Oc2ccc(-c3ccccc3)cc2)nc(N2CCOCC2)n1	54.0*	-1.4	-14.6	2.5	83.7
SMILES	SKKanGAS inh	Platelet DG rel	PolyA inhibitor	Calb FLC	CR mimetic SO
CCOc1ccc(C2=Nn3c(CC)nnc3SC2)cc1	x	x	x	x	93.9
CCOC(=O)c1sc(-c2ccccc2)nc1C	-7.3	4.4	-10.3	-5.6	94.1
N#CCCN(CCC#N)S(=O)(=O)c1ccc(C(=O)Nc2nnc(C3=COCCO3)o2)cc1	-5.7	0.9	22.0	-13.1	88.3
CCCNC(=O)c1ccc2c(=O)c(O)c(C)[nH]c2c1	-2.0	3.5	15.6	-3.3	103.0
O=C(NC(=S)Nc1ccccc1)c1ccc(-c2ccccc2)cc1	0.6	3.3	-12.7	0.7	94.1
O=C(NCCSc1c[nH]c2ccccc12)c1c(F)cccc1F	-6.1	74.5*	-6.1	7.4	111.4
Cc1cccc(NC(=O)c2ccc(NCCO)c([N+](=O)[O-])c2)n1	-3.7	85.2*	-10.8	4.1	84.1
